FXN GAA850 act – FXN promoter activators, primary screen, cell-based, luciferase luminescence, HEK293 lucGAA850; HEK293 lucGAA850 FXN promoter luciferase reporter, 24 h; percent of 10 µM SAHA response; actives 0.56% (n = 360,000); activation, % at 6 µM;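 active means activation above the average of all compounds screened plus 3 SD, cutoff fixed separately per campaign, cut at about 7.5% in these data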;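 further: 0% = DMSO wells and 100% = 10 µM SAHA wells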
C2C12 statin – suppressors of statin myotoxicity in C2C12 myotubes, primary screen, cell-based, single point, plate reader. C2C12 myotubes + simvastatin, ATP luminescence, 48 h; scaled: DMSO 0, geranylgeraniol control 100. rescue of ATP level, % at 7.49 µM. actives 0.78% (n = 330,000);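 active means mean ATP rescue above about 67%, or every replicate alone reaching that limit, limit read from the data, passing the limit was not always enough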;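 further: myotubes were challenged with 10 µM simvastatin during compound exposure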
esBAF inh – Bmi1 luciferase reporter increase in mESCs, primary screen, esBAF inhibitor project, mouse ES cells, Bmi1 luciferase knock-in, single point; 24 h; 100% = twice the neutral-well signal; reporter increase, % at 12.5 µM; actives 2% (n = 350,000); in the data active means activation above about 40%;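 further: 0% = median of the plate's neutral control wells and 100% = double that signal; a rise in the Bmi1 reporter signal indicates esBAF inhibition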
Wnt bcat act – Wnt/beta-catenin pathway activators, primary screen, cell-based, plate reader, single point; Wnt/beta-catenin reporter cell assay, activator; activation, % at 9.35 µM; actives 1.2% (n = 300,000); in the data active means activation above about 30%, passing the limit was not always enough;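 further: 0% = neutral control wells and 100% = positive control wells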
MITF TRPM1 HTS – activators of MITF-driven TRPM1 promoter reporter, primary screen, cell-based, SK-MEL-5, luciferase, single point; actives 0.75% (n = 300,000); SK-MEL-5 TRPM1-promoter luciferase, 24 h; % of positive control, neutral wells = 0; activation, % at 12.5 µM; AID 588334, 2011;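 active means mean activation of at least 80% with every replicate also reaching 80%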;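 further: 0% = neutral control wells and 100% = parthenolide positive control wells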
GAA30 FXN cntr – GAA30 FXN promoter activators, confirmation, counter-screen for GAA850 frataxin promoter activator project, cell-based, luminescence, HEK293, lucGAA30, triplicate; shares compounds with FXN GAA850 act; HEK293 lucGAA30 FXN promoter luciferase, 24 h; DMSO = 0%, 5 µM ipriflavone = 100%; activation, % at 6 µM; actives 66% (n = 1,900); AID 588350, 2011;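 active means mean activation above the mean of solvent-only control wells plus 3 SD, cut at about 22% in these data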;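 further: counterscreen of GAA850 promoter hits where activity marks nonselective or luminescence artifacts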
FXN GAA850 conf – FXN GAA850 promoter activators in reporter cells, confirmation, cell-based, luminescence, HEK293 lucGAA850, triplicate; activation, % at 6 µM; actives 86% (n = 1,900); HEK293 lucGAA850 FXN promoter luciferase reporter, 24 h; 100% = activation by SAHA; shares compounds with FXN GAA850 act;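 active means mean activation above a set limit taken from the primary screen, cut at about 8% in these data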;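 further: 0% = DMSO wells and 100% = 10 µM SAHA wells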
Active calls of the source: *; . = no result given. Rows were chosen to be rich in hits. Some 3.3% of all compounds tested hit in one or more screens of this group.

SMILES	FXN GAA850 act	C2C12 statin	esBAF inh	Wnt bcat act	MITF TRPM1 HTS	GAA30 FXN cntr	FXN GAA850 conf
COc1cc2c(c(OCC(=O)NC(C)C)c1)C(=O)O[C@@H](C)CCCC(=O)CCCCC2	12.5*	-17.5	4.4	-2.4	-4.9	22.8*	9.8*
CCCCn1cnc2cc(NCc3cccc(OC)c3O)ccc21	1.3	5.3	27.4	3.0	21.3	.	.
CCOC(=O)c1sc(-c2ccc(OC)cc2)cc1N	9.7*	-11.0	76.2*	.	99.0*	108.5*	30.0*
CCOC(=O)NC(=O)CSc1nc(-c2ccc(C)c(C)c2)cn1-c1ccccc1	7.9*	.	.	.	62.6	62.1*	33.9*
O=C(C[C@H]1CC[C@H]2[C@@H](COC[C@H](O)CN2Cc2nccs2)O1)NCc1ccc(Cl)cc1	.	3.4	3.4	.	.	.	.
C/C(=N\Nc1ccc([N+](=O)[O-])cc1)c1ccc(O)cc1	2.5	.	.	10.9	65.3	.	.
CCN(CC)S(=O)(=O)c1cc(NC(=O)CSCc2c(C)noc2C)ccc1C	8.4*	-1.1	10.6	0.8	-5.4	9.9	8.2*
CSc1ccccc1NC(=O)COc1ccccc1Cl	2.5	5.1	23.0	.	3.6	.	.
CCOc1ccc(C(=O)Nc2ccc3c(c2)OCCO3)cc1[N+](=O)[O-]	-0.5	.	.	-0.1	25.1	.	.
CCC(=O)c1cc2c(cc1NC(=O)c1ccc(C)cc1)OCCO2	3.1	-39.8	20.4	.	0.3	.	.
N#Cc1c(N)nc(SCc2ccccn2)c(C#N)c1-c1cccs1	20.4*	.	-7.1	-3.3	5.0	25.9*	18.8*
Cc1noc(C)c1S(=O)(=O)Nc1ccc2c(c1)C(=O)N([C@@H](C)CO)C[C@@H](C)[C@H](CN(C)S(=O)(=O)c1cn(C)cn1)OCCCC[C@H](C)O2	.	.	-5.0	.	.	.	.
C[C@H]1c2cccc(O)c2C(=O)C2C(=O)C3(O)C(=O)C(C(N)=O)C(=O)[C@@H](N(C)C)[C@@H]3[C@@H](O)[C@@H]21 (stereo not given in full)	14.2*	3.1	8.4	3.1	-0.7	41.2*	12.7*
C[C@@H]1CN([C@H](C)CO)C(=O)c2cc(C#Cc3ccccc3F)cnc2O[C@@H]1CN(C)C(=O)c1ccc2c(c1)OCO2	.	-4.1	2.6	.	.	.	.
CC(C)c1nc2sc3c(NCc4ccco4)ncnc3c2c2c1COC(C)(C)C2	8.1*	9.0	-17.7	-2.4	1.2	9.5	8.0*
CCc1cccc(CC)c1NC(=O)COC(=O)c1ccc2c(c1)S(=O)(=O)c1ccccc1C2=O	14.2*	.	.	1.8	-2.4	25.7*	6.4
COc1ccc(C2=NN(C(=O)COC(=O)c3ccc(S(C)(=O)=O)c([N+](=O)[O-])c3)C(c3ccco3)C2)cc1 (stereo not given)	12.8*	.	.	4.3	.	-29.6	18.8*
C/C=C/c1cnc2c(c1)C(=O)N([C@H](C)CO)C[C@@H](C)[C@@H](CN(C)C(=O)Nc1ccc(F)cc1)O2	.	4.0	-1.1	.	.	.	.
COc1ccc(-c2cc(C(=O)NCC3CCCO3)c3cc(C)ccc3n2)cc1 (stereo not given)	7.6*	-6.3	25.4	18.9	37.6	67.6*	22.4*
C/C(=N\NC(=O)c1sccc1C)c1ccncc1	8.2*	.	.	18.2	66.1	82.3*	32.0*
CC1CCN(CC(CS(=O)(=O)c2ccc([N+](=O)[O-])cc2)N2CCC(C)CC2)CC1 (stereo not given)	9.7*	43.9	-3.2	5.5	-84.3	61.2*	16.3*
COc1ccc(OC)c(-c2cc(C(=O)Nc3c(C)nn(Cc4ccccc4)c3C)no2)c1	7.8*	-6.2	-7.3	.	15.8	8.0	12.5*
COc1ccccc1-n1cnc2cc(NCc3ccccc3O)ccc21	4.7	2.4	33.2	10.9	7.4	.	.
Cc1ccc2nc3c(cc(S(=O)(=O)c4ccccc4)c(=N)n3Cc3ccco3)c(=O)n2c1	9.3*	-6.8	10.3	26.7	26.4	22.1*	6.7
c1cncc(CNc2cccc(-c3nc4ccccc4[nH]3)c2)c1	8.5*	.	.	49.9*	57.8	89.3*	28.1*
SMILES	FXN GAA850 act	C2C12 statin	esBAF inh	Wnt bcat act	MITF TRPM1 HTS	GAA30 FXN cntr	FXN GAA850 conf
CCN(CC)c1ccc(S(=O)(=O)N2CCCCC2)cc1NC(=O)CN1C(=O)NC2(CCCC2)C1=O	9.0*	-2.2	-0.6	-6.0	3.3	20.9	10.4*
C[C@@H]1CN([C@@H](C)CO)C(=O)c2cc(NC(=O)Cn3cnnn3)ccc2O[C@@H]1CN(C)C(=O)Nc1ccc(C(F)(F)F)cc1	.	-40.9	2.0	.	.	.	.
Cc1sc(N)nc1-c1ccc(Oc2ccccc2)cc1	8.8*	9.1	25.0	5.8	40.7	62.6*	24.7*
C[C@H]1CN([C@@H](C)CO)C(=O)c2cc(C3=CCCCC3)cnc2O[C@H]1CN(C)Cc1ccccc1	.	38.4	0.2	.	.	.	.
N#C/C(=C/c1ccco1)c1nc2ccccc2s1	7.7*	.	.	51.5*	5.3	142.3*	45.4*
C[C@@H]1CCCCO[C@H](CN(C)C(=O)Nc2ccccc2)[C@@H](C)CN([C@H](C)CO)C(=O)c2cc(NS(C)(=O)=O)ccc2O1	.	.	-2.5	.	.	.	.
Cc1noc(C)c1NC(=O)N(C)C[C@H]1Oc2ccc(NC(=O)C3CCCCC3)cc2CC(=O)N([C@H](C)CO)C[C@@H]1C	.	-3.4	3.6	.	.	.	.
Cc1ccnc(Nc2nc(-c3ccc(O)c(O)c3)cs2)c1	17.5*	-5.7	16.6	8.2	.	90.8*	41.7*
C[C@@H]1CCCCO[C@H](CN(C)C(=O)Nc2cccc3ccccc23)[C@@H](C)CN([C@H](C)CO)C(=O)c2cc(NC(=O)NC3CCCCC3)ccc2O1	.	.	-5.1	.	.	.	.
COc1ccc(S(=O)(=O)N(C)C[C@H]2Oc3c(NC(=O)Nc4ccccc4)cccc3C(=O)N([C@H](C)CO)C[C@@H]2C)cc1	-5.2	-7.4	-3.8	-5.3	0.3	.	.
CC(=O)c1cccc(Nc2nc(-c3ccccc3)cs2)c1	7.8*	-4.7	7.4	20.8	130.0*	101.1*	28.2*
CCCNC(=O)[C@H]1[C@H](CO)[C@H]2Cn3c(cccc3=O)[C@H]2N1C(=O)C1CCCC1	.	-15.9	-3.9	.	.	.	.
C[C@H]1c2cccc(O)c2C(O)=C2C(=O)C3(O)C(O)=C(C(N)=O)C(=O)[C@@H](N(C)C)[C@@H]3[C@@H](O)[C@@H]21 (stereo not given in full)	16.7*	-3.4	6.6	10.3	6.7	22.0*	2.5
C=C1c2cccc(O)c2C(O)=C2C(=O)[C@]3(O)C(O)=C(C(N)=O)C(=O)[C@@H](N(C)C)[C@@H]3[C@@H](O)[C@H]12	16.5*	20.5	2.9	-1.4	-7.4	28.4*	9.6*
CC[C@@]12C(=O)N(c3cccc(F)c3)C(=O)N1[C@H](c1ccc(Cl)cc1)[C@@H]1C(=O)N(C3CCCCC3)C(=O)[C@@H]12	9.0*	-6.6	4.0	-5.9	-0.7	22.7*	15.4*

Assay outcomes as filed in PubChem.
